High-throughput results from PubChem BioAssay.
This is one part of a sample in which hits are shown more often than they occur.
Pf Dd2 growth: blocks in vitro growth of P. falciparum Dd2. P. falciparum Dd2 growth, SYBR Green, 72 h. Potency, µM (doses to about 28.9 µM), most hits filed as inhibitors. actives 4.3% (n = 120,000); active means well fitted inhibition curve with a large enough effect; further: nearly all actives have a fitted effect of over 65% in size
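Readout: SYBR Green fluorescence, 485 nm excitation, 535 nm emission, after ~16 h lysis at 37C. Before that, Dd2-infected red cells (2.5% hematocrit) grew 72 h with compound, 29 uM top final concentration.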
A number is an active result; n = inactive; [ ] = remark or other dose.

SMILES	Pf Dd2 growth
CCOc1ccc(C2=CC(c3cc(Br)ccc3F)n3ncnc3N2)cc1Cl (stereo not given)	11µM
CCCN(CCC)CCCNC(=O)C1CCN(c2nc3ccc(CC)cc3s2)CC1	7.1µM
c1cncc(CN2CC[C@H](c3nnc(Cc4c[nH]c5ccccc45)o3)C2)c1	11µM
O=C(NCc1ccc(F)cc1)C1CCc2nnc(-c3ccc(Cl)cc3Cl)n21 (stereo not given)	3.2µM
Cc1c(C(=O)N2CCCC2)oc2c1-c1nn(CC(=O)NCc3cccc(F)c3)cc1CC2	n
CCNC(=O)N1CCCN(S(C)(=O)=O)C(c2ccccc2)CC(=O)NCC1 (stereo not given)	n
CCNC(=O)N[C@H]1CC[C@]2(C)CCC([C@H](C)C(=O)NC3CC3)[C@H](O)[C@H]2[C@@H]1C (stereo not given in full)	n
COc1ccc(CN2C[C@H](O)C[C@H]2c2nc(-c3ccc(C)c(F)c3)no2)cc1	n
O=C(Nc1cc(F)cc(F)c1)N1CCCC2(C1)Nc1cccnc1NC2=NC1CCCC1 (stereo not given)	n[5.79 µM]
COc1ccc(C)cc1NC(=O)CN1C(=O)NC2(CCS(=O)(=O)CC2)C1=O	n
COc1cccc(CNC(=O)CC2C(=O)NCCN2CC(C)C)c1OC (stereo not given)	n
O=C1NCN(Cc2ccc(Cl)cc2)C12CCN(Cc1ccsc1)CC2	8.9µM
CN1C(=O)[C@H]2CN(Cc3ccc(Cl)c(F)c3)C[C@H]2C1=O	n
COc1ccc(C)cc1NC(=O)Cn1c(N(C)Cc2ccccc2)nc(C)cc1=O	n
COc1cc2c(=O)c(C(=O)c3ccc(C)c(C)c3)cn(Cc3ccccc3)c2cc1OC	13µM
COCC1CN(C)CC12CCN(Cc1ccncc1F)CC2 (stereo not given)	n
O=C([C@@H]1C[C@H](F)CN1C(=O)c1cccc(C(F)(F)F)c1)N1CCOCC1	n
CC(=O)N1C[C@@H]2CCCN3CCC[C@@H]([C@H]23)[C@H]1CCCC(=O)NCCCN1CCCC1=O	n
Cc1nnc2n1C(C)CN(C(=O)CCCn1nnc(-c3ccc(F)cc3)n1)C2 (stereo not given)	n
CN1CCC(NC2(Cc3cc(-c4ccccn4)on3)COC2)CC1	n
O=C(Nc1ccc(Br)cc1)c1ccc(Br)c(S(=O)(=O)N2CCCCC2)c1	n
CC(=O)N1CCCc2ccc(NS(=O)(=O)c3cccc(Cl)c3)cc21	n
COc1cccc(NC(=O)NC[C@H]2O[C@@H](CO)[C@@H](O)[C@H]2N2CCN(c3ccc(F)cc3)CC2)c1	n
CN(C)c1ccc(-c2ccnc(N[C@H]3CO[C@H]4[C@@H]3OC[C@@H]4NC(=O)CSCC(=O)O)n2)cc1	n
O=C(c1cccs1)N1CCC(N2CC3CC(C2)[C@H]2CCCC(=O)N2C3)CC1 (stereo not given in full)	n
SMILES	Pf Dd2 growth
O=C(Nc1nc2n(n1)C(c1ccc(F)cc1)C=C(c1ccccc1)N2)c1ccco1 (stereo not given)	10µM
Cc1ccsc1C(=O)N1CCC2(CC1)NCc1ccccc1-n1ccnc12	n[5.79 µM]
COCCNC(=O)CCCN1C(=O)COc2ccc(C(=O)COc3ccc(Cl)c(C)c3)cc21	n
O=C(c1ccc2c(c1)OCO2)N1CCN(C2CCNCC2)C(=O)C1	n
O=C(C1CC1)N1CCC(Cc2nc(C3CC3)n[nH]2)CC1	n
COC(=O)c1c(NC(=O)c2ccc(S(=O)(=O)N3CCC(C)CC3)cc2)sc2c1CCN(C)C2	n
CSCC(=O)N1CCC(C2CCN(C(C)=O)CC2)C1 (stereo not given)	n
COc1ccc(CCC(=O)N2CCC[C@H]2c2nc(-c3ccccc3Cl)no2)cc1	n
O=C(c1ccccc1Cl)N1CCC2(CC1)CCN(Cc1cccs1)c1ccccc1O2	10µM
O=C1NCCC[C@@H]1NC(=O)[C@@H]1CN(C(=O)c2cccs2)CCN1C(=O)c1ccccc1	n
COc1ccc2cc(C(=O)N3CCC(Cc4ccc(C(=O)NC5CC5)cc4)CC3)[nH]c2c1	4.47µM
COCC(=O)N(C1CCOCC1)C1CCN(C(=O)c2ccc(F)cc2F)CC1	n
Cc1ccn2c(Nc3ccc4c(c3)OCO4)c(-c3ccc(O)cc3)nc2c1	13µM
OC1(c2csc(CN3CCOCC3)n2)CCN(C2COC2)CC1	n
O=C(NC1CCCC1)c1ccc2c(c1)N(Cc1ccccc1)C(=O)c1ccccc1S2	n
CN1C(=O)[C@H]2CN(Cc3cn[nH]c3-c3cccc(Br)c3)C[C@H]2C1=O	n
CCOc1ccc(N2CC(c3nc(-c4cc(OC)c(OC)c(OC)c4)no3)CC2=O)cc1 (stereo not given)	n
Cc1noc([C@@H]2CC(F)(F)CN2S(=O)(=O)c2ccc(F)cc2)n1	n
O=C(NCCC1CCCCC1)c1ccc2nccn2c1	n
CCc1nc2c(=O)n(CC(=O)NCCN3CCOCC3)nc(C)c2s1	n
CCOCCOC1CCN(S(=O)(=O)c2cccc(OC)c2)CC1	n
CCOc1cc(C(=O)N2CCC[C@H]2c2nc(-c3ccc(C)cc3)no2)cc(OCC)c1OCC	n
NC1(C(=O)N2CCC(c3nnc(Cn4ccnc4)n3C3CC3)CC2)CC1	n
COc1ccc(C(=O)N2C[C@@H](Oc3ccccc3)C[C@H]2C(=O)N2CCOCC2)c(OC)c1	n
COC(=O)c1scc(-c2ccc(C)cc2)c1S(=O)(=O)Nc1ccc(NC(C)=O)cc1	n
SMILES	Pf Dd2 growth
Cc1cccc(C)c1OCC(=O)NCC1(N(C)C)CCCCC1	n
CN1CCCCCC(O)c2cc(C(=O)Nc3cccc(OC(F)(F)F)c3)ccc21 (stereo not given)	14µM
CCc1ccc(CNC(=O)c2nn(-c3ccc(C)cc3)c(=O)c3c2c2ccccc2n3C)cc1	n
Cc1ccc2c(C(=O)N3CCN(C4CCCCC4)CC3)cc(NC(=O)C(C)C)cc2n1	n
CCOCc1nc(C2CCCN(C(=O)c3ccncc3)C2)no1 (stereo not given)	n
O=C(N[C@H]1CCN2C(=O)c3cc(-c4ccccc4F)ccc3NC(=O)[C@@H]2C1)c1ccc(F)c(Cl)c1	n
CC(=O)NCCC(=O)N1Cc2ccccc2CC2(CCCN2CC2CCNCC2)C1 (stereo not given)	n
COc1ccc(C(=O)c2cnc3ccc(C)cc3c2S(=O)(=O)c2ccccc2)cc1	11.2µM
CC1=C[C@@H](CNCc2ccccc2)[C@H](C(C)C)C[C@H]1Cc1nc2c(C)cccc2[nH]1	3.5µM
COc1ccccc1C(=O)N1CCc2nn(Cc3ccccc3)c(=O)n2CC1	n
CCC(=O)N1CCN(c2nc3c(s2)CC(C(=O)Nc2ccc(F)cc2F)CC3)CC1 (stereo not given)	5µM
Cc1cc(N2CCCCC2)nc2ccc(NC(=O)c3ccc(F)cc3)cc12	n
COc1ccc(-c2cnc3n[nH]c(-c4sccc4C)c3n2)cc1OC	n
Clc1ccc(-c2cnc([C@@H]3COCCN3CC3CC3)[nH]2)s1	n
C[C@H]1[C@@H]2[C@@H](O)C([C@H](C)C(=O)NCc3ccccc3)CC[C@@]2(C)CC[C@@H]1NC(=O)c1ccccc1 (stereo not given in full)	n
CCN1c2cc(C(=O)NCc3cccc(OC)c3OC)ccc2C(=O)N2CCCCCC21 (stereo not given)	n
CN(Cc1cn(-c2ccccc2)nn1)Cc1noc2c1CCCC2	n
